Compound activity (PubChem)
TDP1 inh: qHTS Assay for Inhibitors of Tyrosyl-DNA Phosphodiesterase (TDP1); AID 485290, 2010; Potency, µM (titrated, usually from 130 µM), actives largely listed as inhibitors; recombinant TDP1, AlphaScreen DNA substrate cleavage; Tyrosyl-DNA phosphodiesterase 1 (Homo sapiens), Q9NUW8; 0.28% of 350,000 active; note: nearly all actives have a fitted effect of over 40% in size
Target sequence (Q9NUW8 whole entry, looked up): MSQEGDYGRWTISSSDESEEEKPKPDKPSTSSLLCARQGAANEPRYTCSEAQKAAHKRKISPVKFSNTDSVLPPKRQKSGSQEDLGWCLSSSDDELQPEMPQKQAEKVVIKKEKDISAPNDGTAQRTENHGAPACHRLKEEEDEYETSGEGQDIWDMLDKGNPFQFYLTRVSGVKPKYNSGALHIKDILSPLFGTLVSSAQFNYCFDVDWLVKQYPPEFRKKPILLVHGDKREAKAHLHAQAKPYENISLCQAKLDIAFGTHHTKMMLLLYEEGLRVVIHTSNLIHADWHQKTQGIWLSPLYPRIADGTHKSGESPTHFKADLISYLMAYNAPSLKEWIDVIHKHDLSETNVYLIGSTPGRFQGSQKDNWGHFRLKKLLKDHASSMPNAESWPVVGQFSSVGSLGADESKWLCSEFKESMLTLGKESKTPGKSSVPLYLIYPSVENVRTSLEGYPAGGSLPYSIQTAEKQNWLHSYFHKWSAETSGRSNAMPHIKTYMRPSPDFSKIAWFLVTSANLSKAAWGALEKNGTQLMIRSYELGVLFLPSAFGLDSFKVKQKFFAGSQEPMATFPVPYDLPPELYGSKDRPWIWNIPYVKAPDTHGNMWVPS
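AlphaScreen read-out: signal falls as enzyme removes the 3' tyrosine-FITC from a 5'-biotinylated DNA oligo (15 nM, 5 min, RT). Enzyme was E. coli-made recombinant Tdp1 at 1 nM, exposed to compound for 15 min beforehand; beads 10 ug/ml, 10 min.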
Gal4-VP16 FLuc: VP16 counterscreen qHTS for inhibitors of ROR gamma transcriptional activity | Drosophila S2 Gal4-VP16 UAS-luciferase, luminescence, 20 h | Potency, µM (highest dose often 53.6 µM), usual class: inhibitors | 3.5% of 310,000 active;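 note: Gal4-VP16 expression switched on by copper sulfate through the metallothionein promoter; nearly all actives have a fitted effect of over 50% in size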
RORgamma inh: qHTS for inhibitors of ROR gamma transcriptional activity | Nuclear receptor ROR-gamma (Mus musculus), P51450 | Drosophila S2 Gal4-RORgamma UAS-luciferase reporter, 20 h | Potency, µM (titrated, usually from 53.6 µM), hits mostly inhibitors | 5.4% of 310,000 active; note: nearly all actives have a fitted effect of over 60% in size
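Using a luciferase readout, inhibitors were identified by reduced reporter activity in Drosophila cells coexpressing a copper-inducible Gal4–ROR gamma fusion and UAS-driven Photinus luciferase, incubated 20 hr after 700 uM copper sulfate.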
DT40 TDP1 no CPT: qHTS for Inhibitors of human tyrosyl-DNA phosphodiesterase 1 (TDP1): qHTS in cells in absence of CPT. DT40 Tdp1-/- hTDP1 cells, no CPT, ATP luminescence, 48 h. AID 686978, 2013. Potency, µM (doses to about 46.2 µM), actives largely listed as inhibitors. 15% of 420,000 active; note: nearly all actives have a fitted effect of over 55% in size
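Readout: luminescence from CellTiter-Glo after 30 min in the dark at RT. Cells: DT40 Tdp1-/- with stable hTDP1, 400/well. Exposure: compounds alone, ≥48 hr, 37 °C.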
TDP1 cell CPT: qHTS for Inhibitors of human tyrosyl-DNA phosphodiesterase 1 (TDP1): qHTS in cells in presence of CPT. Potency, µM (titrated, usually from 46.2 µM), actives largely listed as inhibitors. 12% of 420,000 active. chicken DT40 Tdp1-/-;hTDP1 cells + 20 nM CPT, ATP luminescence, 48 h. AID 686979, 2013; note: nearly all actives have a fitted effect of over 55% in size
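Chicken DT40 Tdp1-/- cells stably complemented with human TDP1 were seeded at 400 cells/well in medium containing 20 nM camptothecin, exposed to pin-transferred compounds, and grown at 37 °C for at least 48 hr. Viability was read as ATP luminescence.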
A number is an active result; - = inactive; ? = inconclusive; . = not tested or not shown. An excerpt weighted towards active compounds, which were near 19% of everything screened. Calls come from the whole dose curve; as a rule, active = well fitted curve in the direction sought with a large enough effect; inconclusive = small, poorly fitted or top-dose-only effect, or another doubt; inactive = no such curve, though single readings can be large; an effect the other way counts as inactive or inconclusive.

SMILES | TDP1 inh | Gal4-VP16 FLuc | RORgamma inh | DT40 TDP1 no CPT | TDP1 cell CPT
NNc1ncnc2c1cnn2-c1ccccc1 | - | ? | 11µM | ? | ?
CCc1ccc(N2CC(C(=O)OCC(=O)NC3CCS(=O)(=O)C3)CC2=O)cc1 (stereo not given) | - | - | - | - | -
COC(=O)c1ccc(CSc2nc3ccc(S(N)(=O)=O)cc3[nH]2)cc1 | - | - | - | - | -
CCOC(=O)c1c(C(F)(F)F)nc2ncccn12 | - | - | - | - | -
COc1ccc(C(CC(=O)N2CCCCC2)c2c(OC)cc(OC)c3ccc(=O)oc23)cc1 (stereo not given) | - | - | - | ? | 20.6µM
O=C(NC1CCCCCCC1)c1cc([N+](=O)[O-])ccc1Cl | . | - | - | - | -
COc1ccc(OCc2nc3c4cc(OC)c(OC)cc4nc(=S)n3[nH]2)cc1 | - | 0.71µM | 0.4µM | 6.5µM | 6.5µM
CCOC(=O)c1ccc(-n2c(C)ccc2C)cc1 | - | - | - | - | -
CC(=O)CSc1cc(-c2ccccc2)nc2ncnn12 | . | 15.8µM | 2.51µM | ? | -
Cc1ccc(-n2ncc3c(SCc4cccnc4)ncnc32)c(C)c1 | - | ? | ? | 12µM | 16µM
CCN(CC)C(=O)[C@H]1CC(CC(=O)NCc2cccc(C(F)(F)F)c2)C(=O)N2CCc3c([nH]c4ccccc34)[C@]12C (stereo not given in full) | - | . | . | 21µM | 15µM
COc1ccccc1/C=C/C(=O)NC(=S)Nc1ccccn1 | - | 5.6µM | 4.5µM | - | -
COc1ccc(CCN(C)Cc2c(O)ccc3cc(Br)ccc23)cc1OC | . | - | - | - | ?
CCc1cccc(CC)c1NC(=S)NCc1ccc2c(c1)OCO2 | - | ? | 8.9µM | 18µM | 23µM
COC(=O)[C@@]12C[C@@H](CC(=O)N3CCN(C(=O)c4ccco4)CC3)C(=O)N(Cc3ccc4c(c3)OCO4)C1=CCC(C)(C)C2 | . | . | . | 20.6µM | 18.4µM
O=C(Nc1nc2ccccc2[nH]1)c1ccccc1F | - | 1.78µM | 0.708µM | 11.6µM | ?
Clc1cncc(Cl)c1N/N=C/c1ccccc1 | - | - | - | - | -
CCOc1ccc(-n2c(C)cc(C(=O)NS(=O)(=O)c3ccc(C)cc3)c2C)cc1 | - | - | ? | - | -
COc1ccc(NC(=O)[C@@H]2CCCN2C(=O)c2cccs2)cc1S(=O)(=O)N1CCCCC1 | - | . | . | - | -
CCn1c(COC(=O)CNC(=O)c2ccccc2)nc2cc(S(=O)(=O)N(C)C)ccc21 | - | . | . | - | -
COc1ccc(-c2nc(CCl)cs2)cc1 | - | - | - | 5.8µM | 8.2µM
Cn1c(=O)c2cc(NC(=O)CCc3cccnc3)ccc2n1Cc1cccc(C(F)(F)F)c1 | . | . | . | 18.4µM | ?
O=C(N(c1ccccc1)c1ccccc1)N(c1ccccc1)c1ccccc1 | - | - | - | 21µM | ?
CN(CC(=O)Nc1c(Cl)cccc1Cl)CC(=O)N(C)C1(C#N)CCCCC1 | - | . | . | - | -
COc1ccc(-c2cc(C(=O)N3CCC3)c3ccccc3n2)cc1OC | - | . | . | - | -
SMILES | TDP1 inh | Gal4-VP16 FLuc | RORgamma inh | DT40 TDP1 no CPT | TDP1 cell CPT
CCN(CC)c1cc(C)c(/C=C/c2ccnc3ccccc23)cc1C | . | . | . | 13µM | 10µM
Cc1cccc(-c2nc(C#N)c(NCC3CCCO3)o2)c1 (stereo not given) | . | - | - | ? | -
COc1ccc(CCN2C(=O)CSC2=S)cc1OC | . | - | ? | 2.6µM | 2.9µM
CCOc1cc(OCC)cc(C(=O)NC(=S)Nc2cccc(C(F)(F)F)c2)c1 | - | - | 5.01µM | - | -
Cc1c(O)ccc(C(=O)CN2CCN(c3ccc(F)cc3)CC2)c1O | - | - | - | 16.4µM | ?
CC(C)C[C@@H](CC(=O)N[C@@H](CCC(=O)O)CC(=O)O)NC(=O)[C@@H]1CNCC[C@H]1NC(=O)C[C@@H](NC(=O)C[C@H](Cc1ccccc1)NC(=O)[C@@H]1CCCC[C@H]1N)C(C)C | - | - | - | . | .
CCOC(=O)c1cc(-c2ccc(F)cc2)n(CCC(=O)NC2CCN(Cc3ccccc3)CC2)c1C | - | - | - | 15µM | 16µM
O=[N+]([O-])c1cccc(-c2csc(Nc3ccccc3)n2)c1 | - | ? | ? | 29.1µM | ?
CSc1cccc(NS(=O)(=O)c2ccc3c(c2)NC(=O)C(C)C(=O)N3)c1 (stereo not given) | . | - | - | - | -
O=C(NCCc1ccccc1)c1nc(CS(=O)(=O)c2ccc(Cl)cc2)no1 | - | - | - | - | ?
CCN(CC)CC(=O)c1c[nH]c2ccccc12 | - | - | - | - | -
O=C(Nc1ccccc1)C1Cc2ccccc2CN1C(=O)c1ccco1 (stereo not given) | - | - | - | - | -
COc1ccc(C(CNC(=O)c2ccc(C)o2)N2CCOCC2)cc1 (stereo not given) | - | . | . | - | -
COc1ccc(-c2noc(-c3ccc(N4CCN(c5ccccc5)CC4)c([N+](=O)[O-])c3)n2)cc1 | - | . | . | - | ?
COc1ccc(/C=C2\C(=O)N(Cc3ccc(F)cc3)CC(=O)N2Cc2ccccc2)cc1 | - | - | - | 26µM | 23µM
CCOC(=O)c1cc(-c2ccccc2)n(CC(=O)NCc2ccc(C)cc2)c1C | - | . | . | 8.2µM | ?
c1ccc2nc3c(cc2c1)CCCC3 | . | . | . | - | -
O=C(CN1CCCCC1)NC(=O)NC1CCCCC1 | - | . | . | - | -
CC1(C)CCCN(Cc2c(O)ccc3c(=O)c(-c4nc5ccccc5s4)c(N)oc23)C1 | - | - | - | 13µM | 18.4µM
O=C(O)CSc1nc2c(c(=O)[nH]1)CCCC2 | - | - | - | - | -
COc1ccc(OC)c(NC(=O)c2cc(S(=O)(=O)NCCc3ccc(Cl)cc3)ccc2F)c1 | - | . | . | ? | ?
C(=C\c1ccccn1)/c1ccccn1 | - | - | - | - | -
CCCNC(=O)c1ccc(COc2ccc(C(C)(C)C)cc2)o1 | . | ? | - | 13µM | ?
CCOC(=O)CN1C(=O)SC(CC(=O)Nc2nccs2)C1=O (stereo not given) | - | - | - | - | -
Nc1ncc(S(=O)(=O)NCc2ccccc2)cn1 | - | . | . | - | -
SMILES | TDP1 inh | Gal4-VP16 FLuc | RORgamma inh | DT40 TDP1 no CPT | TDP1 cell CPT
COc1ccc(NC(C)C(=O)Nc2cc(C(F)(F)F)ccc2N2CCOCC2)c(OC)c1 (stereo not given) | - | - | - | 23.1µM | ?
O=C(Cc1ccccc1)Nc1ccccc1Sc1ccccc1 | - | - | - | - | -
CC1(C)CC(=O)/C(=C\c2cccc([N+](=O)[O-])c2)C(C)(C)N1 | - | ? | ? | 16µM | ?
CCCCN(C=O)c1c(CC)nc2ccc(C(=O)N(C)Cc3ccccc3)cn12 | . | . | . | - | -
Cc1csc(NC(=O)CSc2nnc(-c3ccc(S(=O)(=O)N4CCCC4)cc3)o2)n1 | - | - | 12.6µM | ? | -
COc1cc(=O)n2c(c1C(=O)N(C)Cc1cscn1)CCN(C(=O)c1ccc(C)cc1C)CC2 | . | . | . | - | -
